This note sets out measurements from PubChem BioAssay AID1851 (National Center for Advancing Translational Sciences (NCATS), 2009).

Screen size: about 16,000 compounds; about 5,100 (32%) were called active. Another 25% or so got no clear call; they are omitted. Calls follow the shape of the dose curve; as a rule, active = well fitted curve in the direction sought with a large enough effect; inconclusive = small, poorly fitted or top-dose-only effect, or effect the other way; inactive = no such curve, though single readings can be large or run the other way. Some of the results follow.
% is scaled to controls: 0 for no effect and ±100 for the full control effect.

Chain of Cytochrome P450 3A4 (Homo sapiens) (P08684 whole entry, looked up): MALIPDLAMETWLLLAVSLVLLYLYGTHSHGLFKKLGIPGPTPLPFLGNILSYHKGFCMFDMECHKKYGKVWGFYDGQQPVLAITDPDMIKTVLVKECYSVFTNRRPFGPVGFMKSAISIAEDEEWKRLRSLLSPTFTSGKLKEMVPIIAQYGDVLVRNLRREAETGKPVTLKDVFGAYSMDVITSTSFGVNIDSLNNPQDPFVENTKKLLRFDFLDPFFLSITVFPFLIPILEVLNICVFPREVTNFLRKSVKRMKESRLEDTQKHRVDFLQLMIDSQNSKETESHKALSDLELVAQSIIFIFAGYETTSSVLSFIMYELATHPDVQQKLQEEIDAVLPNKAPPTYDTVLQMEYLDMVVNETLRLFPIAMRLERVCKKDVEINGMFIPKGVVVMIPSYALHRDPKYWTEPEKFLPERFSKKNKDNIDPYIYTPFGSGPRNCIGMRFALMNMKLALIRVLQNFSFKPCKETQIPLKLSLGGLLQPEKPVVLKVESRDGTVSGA

This assay addresses Cytochrome P450 3A4 (Homo sapiens) (UniProt P08684). Briefly: Cytochrome panel assay with activity outcomes. The settings on record: recombinant CYP, pro-luciferin dealkylation, luminescence, p450-cyp3a4; series mostly up to 57.1 µM; activity, negative = inhibition: at the top concentration.
On to `Cn1c(=O)c2cc(S(=O)(=O)NCCC(=O)NCCc3ccc(Cl)cc3)ccc2n(C)c1=O`, for which the AC50 was 12.6 µM (active).

Take `O=S(=O)(NCc1cc(-c2ccccc2Cl)no1)c1ccccc1`: the “activity, negative = inhibition” value is -24.6% (inactive).

`CC(C)Oc1cccc(-n2c(CCc3c[nH]c4ccc(Br)cc34)nc3ccccc3c2=O)c1`: the AC50 is 3.98 µM (active).

Consider `COc1ccccc1N1CCN(C[C@@H]2CN3C(=O)N(C)c4ccccc4C3=N2)CC1`, for which the AC50 was 15.8 µM (active).

Take `CCN(CC)CCCNC(=O)CC1Sc2ccccc2NC1=O` (stereo not drawn): the “activity, negative = inhibition” value was 6.35% (inactive).

For `O=C(/C(=C/c1ccc(Cl)cc1)c1nc2ccccc2[nH]1)c1ccccc1`, the half-maximal activity concentration (AC50) was 3.55 µM (active).

Turning to `COc1ccc(CNc2nc(-c3ccccc3CN(C)C)nc3ccccc23)c(OC)c1`, the AC50 is 7.94 µM (active).

`COc1ccc2[nH]cc(C=O)c2c1`: the “activity, negative = inhibition” value was -9.85% (inactive).

`CCN(CC)C(=O)C1CC(=O)N(c2ccc(OC)cc2)C1c1ccc(OC)cc1` (stereo not drawn): the activity, negative = inhibition was -28.4% [at 2.29 µM] (inactive).

Consider `COc1ccc(NC(C)=O)cc1NC(=O)CN1CCN(C2c3ccccc3-c3ccccc32)CC1`, for which the half-maximal activity concentration (AC50) was 10 µM (active).

Turning to `C=CCNc1nc(SCC=C)nc2ccsc12`, the half-maximal activity concentration (AC50) is 12.6 µM (active).

With `C[N+](C)([O-])CCC=C1c2ccccc2CCc2ccccc21`, the concentration at half-maximal activity (AC50) was 1.26 µM (active).

As for `COc1ccc(C(=O)Nc2cc(Cl)ccc2OC(=O)c2ccc(OC)cc2)cc1`, the concentration at half-maximal activity (AC50) is 22.4 µM (active).

With `CC(C)NC(=O)N1CCCC2(CCN(S(=O)(=O)c3ccccc3)CC2)C1`, the AC50 was 7.94 µM (active).

Regarding `CCOC(=O)C(=CNCC(=O)O)C(=O)OCC`, the “activity, negative = inhibition” value is 0.794% (inactive).

For `COC(=O)[C@@H]1CC[C@H](C)[C@@H](c2ccc(C)cc2)N1C(=O)c1ccc(/C=N\OCC[C@@H]2C=C[C@H](OC(C)=O)[C@H](COC(C)=O)O2)cc1`, the activity, negative = inhibition is -18.2% [at 11.4 µM] (inactive).

`COc1ccc(-n2c(=O)c(-c3cc(F)cc(F)c3)nc3cncnc32)cc1`: the AC50 is 12.6 µM (active).

`CN(C)Cc1ccccc1-c1nccc(NCc2cccs2)n1`: the “activity, negative = inhibition” value is -26.2% (inactive).

On to `COC(=O)[C@@]1(Cc2ccc(F)cc2)[C@H]2c3cc(C(=O)N4CCCC4)n(Cc4c(CO)[nH]cc(C)c4=O)c3C[C@H]2CN1C(=O)c1ccccc1`, for which the AC50 is 2 µM (active).

As for `O=C(Nc1ccccc1)c1cc(-n2cnnc2)ccc1Cl`, the “activity, negative = inhibition” value is 14.9% (inactive).

In the case of `CN(C)CC(O)COc1cccc(OCC(O)CN(C)C)c1` (stereo not drawn), the “activity, negative = inhibition” value is -0.983% (inactive).

For `CC(C)=C[C@H]1[C@@H](C(=O)Oc2ccccc2C(C)C)C1(C)C`, the activity, negative = inhibition is -13.1% [at 11.4 µM] (inactive).

As for `Cc1cc(=O)oc(C)c1C(=O)NCc1ccccn1`, the “activity, negative = inhibition” value was -10.8% (inactive).

Take `OCCSCc1cc(Cl)cc(Cl)c1O`: the “activity, negative = inhibition” value was -27.9% [at 11.4 µM] (inactive).

With `CC(C)NC(=O)N1CC2(CCN(S(=O)(=O)c3ccccc3)CC2)C1`, the “activity, negative = inhibition” value is -13.8% (inactive).

As for `Cc1cccc(-c2nc(CN3CCCC(C(=O)NC4CCCCC4)C3)c(C)o2)c1` (stereo not drawn), the AC50 is 3.16 µM (active).

Regarding `CN(C)C(=O)c1ccc(-c2ccc3ncnc(N4CCOCC4)c3c2)cc1`, the AC50 is 15.8 µM (active).

On to `Oc1ccccc1-c1cc(-c2ccccc2)no1`, for which the “activity, negative = inhibition” value is 1.55% (inactive).

As to `Nc1ccc(-c2ccc(Nc3cc(S(=O)(=O)O)c(N)c4c3C(=O)c3ccccc3C4=O)cc2)c(S(=O)(=O)O)c1`, the activity, negative = inhibition was -1.65% [at 11.4 µM] (inactive).

On to `CN(C)CN1CSC(=S)N(CN(C)C)C1`, for which the activity, negative = inhibition was -11.6% [at 11.4 µM] (inactive).

For `CCn1c(SCc2ccc(C)cc2)nnc1-c1nn(-c2ccccc2)ccc1=O`, the AC50 is 8.91 µM (active).

As to `Cn1nc(C(F)(F)F)c(/C=N/OC(=O)c2ccc(Cl)cc2)c1Cl`, the “activity, negative = inhibition” value was -0.892% (inactive).

Consider `COC(=O)CC1C(=O)NCCN1C(=O)Nc1ccc(Cl)cc1` (stereo not drawn), for which the “activity, negative = inhibition” value is -7.49% (inactive).

A word on the AC50: it is the midpoint of the concentration-response curve, whichever way the signal moves.
